In PubChem BioAssay:
“And” between values parts separate entries of the source, which are not always exact repeats. Equal entries are not always repeated. The source made the active and inactive calls. Unless noted, how the calls were made is not given here.

How the values were obtained:
[1] = system: Aerobactin synthetase IucA (Klebsiella pneumoniae); assay: IucA aerobactin synthetase inhibitors, biochemical, Tocris library, absorbance (AID 1345561); conditions: purified IucA enzyme assay, absorbance (OD) read-out; stronger effect = lower value;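 tested at 8 µM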;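 further: 100% = enzyme without compound and 0% = no enzyme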
[2] = sensitizers of A549 cells to miR-34 induction, primary screen, imaging, A549 dox-inducible miR-34, nuclei and caspase counts (AID 1347080;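 active means compounds whose cell count with miR-34 switched on is under 0.7 times the count with it off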); conditions: A549 miR-34 inducible, Hoechst nuclei count, 48 h
[3] = viability rescue of complex I mutant cybrids, primary screen, cell-based, galactose medium, ATP luminescence (AID 1645843;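 active means z-score of at least 1.8 in each of two replicates, scored against plate mean and spread of sample wells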;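 further: positive z means more ATP and so rescue of galactose-driven cybrid death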); conditions: complex I mutant cybrid cells, 72 h, stronger effect = higher value
[4] = liver-stage malaria parasite growth inhibition, primary screen, cell-based, HepG2, luciferase luminescence, HepG2 viability (AID 624349; in the data active means parasite load remaining mostly below about 12%, no sharp cut-off; inactive means mostly above about 10%;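 further: 100% = mean of DMSO negative control wells on the same plate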); conditions: P. berghei liver stage in HepG2, luciferase luminescence, concentration not given here; parasite load remaining: stronger effect = lower value; viability: measured here: HepG2 viability without parasites
[5] = Cy5 fluorescence interference with SSB-bound oligo, artefact control for HCV NS3 helicase inhibitor project, biochemical, NIH Clinical Collection, E. coli SSB (AID 743268)
[6] = system: Hepatitis C virus NS3 helicase; assay: HCV NS3 helicase inhibitors, primary screen, biochemical, fluorescence polarization, NIH Clinical Collection (AID 743270); conditions: NS3 helicase binding to Cy5-dT15 DNA, stronger effect = higher value, concentration not given here
[7] = target: Single-stranded DNA-binding protein (Escherichia coli (strain K12)) (UniProt P0AGE0); assay: E. coli SSB displacement from DNA, counter-screen for HCV NS3 helicase inhibitor project, biochemical, fluorescence polarization, NIH Clinical Collection (AID 743271; in the data active means inhibition above about 28%); conditions: stronger effect = higher value, concentration not given here
[8] = fluorescence interference in NS3h assay format, artefact control for HCV NS3 helicase inhibitor project, biochemical, NIH Clinical Collection (AID 743272); conditions: fluorescence interference counterscreen, stronger effect = lower value;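 further: HCV NS3 helicase with a Cy5 labelled single stranded DNA probe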
[9] = stronger effect = lower value, cell number ratio, induced over uninduced
[10] = measured here: relative caspase fold change +Dox/-Dox
[11] = measured here: total cells with miR-34 induction, stronger effect = lower value
[12] = measured here: total cells without miR-34 induction

## CCCCC1(C2CCCC2)Cc2cc(OCCCC(=O)O)c(Cl)c(Cl)c2C1=O (stereo unspecified)
[1]
  remaining activity: 98.2% (inactive)
[2]; [9]
  fold change: 0.969 (inactive)
[2]; [10]
  fold change: 0.91
[2]; [11]
  cell count: 7490
[2]; [12]
  cell count: 7730
[3]
  z-score: 3.13 (active)

## CC(C)(C)NCC(O)COc1cccc2[nH]c(C#N)cc12 (stereo unspecified)
[1]
  remaining activity: 115% (inactive)
[2]; [9]
  fold change: 0.911 (inactive)
[2]; [10]
  fold change: 1.8
[2]; [11]
  cell count: 9030
[2]; [12]
  cell count: 9910
[3]
  z-score: 0.025 (inactive)

## CC(=O)N1CC[N+](C)(C)CC1
[1]
  remaining activity: 90.4% (inactive)
[2]; [9]
  fold change: 0.94 (inactive)
[2]; [10]
  fold change: 0.788
[2]; [11]
  cell count: 9100
[2]; [12]
  cell count: 9680
[3]
  z-score: 0.25 (inactive)

## Cc1cc(C)cc(C(=O)OC2CC3CCC(C2)N3C)c1 (stereo unspecified)
[1]
  remaining activity: 86.6% (inactive)
[2]; [9]
  fold change: 0.914 (inactive)
[2]; [10]
  fold change: 1.01
[2]; [11]
  cell count: 8100
[2]; [12]
  cell count: 8850
[3]
  z-score: -0.125 (inactive)

## O=C1NC(=O)c2c1c1c3ccccc3[nH]c1c1[nH]c3ccccc3c21
[4]
  parasite load remaining: 79.1% (inactive)
  viability: 159%
[1]
  remaining activity: 93.4% (inactive)
[2]; stronger effect = lower value
  fold change: 0.78 (inactive)
[2]; [10]
  fold change: 1.58
[2]; [11]
  cell count: 3660
[2]; [12]
  cell count: 4680
[3]
  z-score: -0.6 (inactive)

## CCN(CC)CCO[C@H]1CC[C@@]2(C)C(=CC[C@@H]3[C@@H]2CC[C@]2(C)C(=O)CC[C@@H]32)C1
[1]
  remaining activity: 113% (inactive)
[2]; [9]
  fold change: 0.896 (inactive) and 0.878 (inactive)
[2]; [10]
  fold change: 0.558 and 0.739
[2]; [11]
  cell count: 5320 and 6330
[2]; [12]
  cell count: 5930 and 7220
[3]
  z-score: -0.79 (inactive)

## O=Cc1cn(Cc2ccc(Cl)cc2)c2ccccc12
[1]
  remaining activity: 119% (inactive)
[2]; [9]
  fold change: 0.901 (inactive)
[2]; [10]
  fold change: 1.34
[2]; [11]
  cell count: 4020
[2]; [12]
  cell count: 4470
[3]
  z-score: -0.645 (inactive)

## CC(C)CC(N)C1(c2ccc(Cl)cc2)CCC1 (stereo unspecified)
[1]
  remaining activity: 120% (inactive)
[2]; stronger effect = lower value
  fold change: 1.01 (inactive)
[2]; [10]
  fold change: 1.15
[2]; [11]
  cell count: 7820
[2]; [12]
  cell count: 7770
[3]
  z-score: -0.615 (inactive)

## NCC(CS(=O)(=O)O)c1ccc(Cl)cc1 (stereo unspecified)
[1]
  remaining activity: 108% (inactive)
[2]; [9]
  fold change: 0.961 (inactive)
[2]; [10]
  fold change: 1.04
[2]; [11]
  cell count: 9200
[2]; [12]
  cell count: 9570
[3]
  z-score: 0.475 (inactive)

## CC(=O)[C@H]1CC[C@H]2[C@@H]3CCC4C[C@](C)(O)CC[C@]4(C)[C@H]3CC[C@]12C (stereo partly specified)
[1]
  remaining activity: 103% (inactive)
[2]; stronger effect = lower value
  fold change: 0.92 (inactive)
[2]; [10]
  fold change: 1.5
[2]; [11]
  cell count: 8730
[2]; [12]
  cell count: 9490
[3]
  z-score: -0.285 (inactive)

## OC(Cc1ccncc1)C(Cl)(Cl)Cl (stereo unspecified)
[1]
  remaining activity: 118% (inactive)
[2]; [9]
  fold change: 0.921 (inactive)
[2]; [10]
  fold change: 0.736
[2]; [11]
  cell count: 9270
[2]; [12]
  cell count: 10100
[3]
  z-score: -0.53 (inactive)

## Oc1ccc2c3c1O[C@H]1c4[nH]c5ccccc5c4C[C@@]4(O)C(C2)N(CC2CC2)CC[C@]314
[4]
  parasite load remaining: 46.5% (inactive)
  viability: 62.3%
[5]
  fluorescence ratio: 0.91 (inactive)
[6]
  inhibition: -1.19% (inactive)
[7]
  inhibition: -0.1% (inactive)
[8]
  fluorescence ratio: 0.89 (inactive)
[1]
  remaining activity: 101% (inactive)
[2]; stronger effect = lower value
  fold change: 1.03 (inactive)
[2]; [10]
  fold change: 0.989
[2]; [11]
  cell count: 8920
[2]; [12]
  cell count: 8700
[3]
  z-score: 0.53 (inactive)

## C=CCN1CC[C@]2(C)c3cc(O)ccc3CC1[C@@H]2C
[1]
  remaining activity: 113% (inactive)
[2]; stronger effect = lower value
  fold change: 0.961 (inactive)
[2]; [10]
  fold change: 0.641
[2]; [11]
  cell count: 8610
[2]; [12]
  cell count: 8960
[3]
  z-score: 0.05 (inactive)
